From PubChem BioAssay AID1508602 (The Scripps Research Institute Molecular Screening Center, 2020) come the findings set out here.

Where “and” joins values, the source holds several entries; their conditions need not be identical. Equal entries are not always repeated. About 6,800 (1%) of roughly 650,000 compounds were called active. The sample holds actives, similar compounds and a random draw of the others, so the mix is not that of the screen. Cut-off read from the data, not from the text of the source: active = activation above about 4.9%; inactive = the rest. A structure can be active in one record and inactive in another.

G-protein coupled receptor 151 (Homo sapiens), sequence (Q8TDV0 whole entry, looked up): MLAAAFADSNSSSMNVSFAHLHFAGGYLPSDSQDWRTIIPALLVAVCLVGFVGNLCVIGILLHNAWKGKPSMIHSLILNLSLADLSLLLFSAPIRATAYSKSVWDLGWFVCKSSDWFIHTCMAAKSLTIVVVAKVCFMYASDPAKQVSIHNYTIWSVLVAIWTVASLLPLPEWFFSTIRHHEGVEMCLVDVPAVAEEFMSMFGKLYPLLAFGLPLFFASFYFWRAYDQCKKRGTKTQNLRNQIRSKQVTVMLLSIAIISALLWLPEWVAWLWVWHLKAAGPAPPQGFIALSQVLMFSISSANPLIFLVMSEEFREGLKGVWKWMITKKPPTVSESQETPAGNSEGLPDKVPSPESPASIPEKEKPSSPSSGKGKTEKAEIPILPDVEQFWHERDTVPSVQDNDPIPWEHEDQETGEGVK

This experiment has as its target G-protein coupled receptor 151 (Homo sapiens) (UniProt Q8TDV0). As to the kind of experiment: activates the human receptor GPR151, primary screen, cell-based, PathHunter beta-arrestin, luminescence (AID 1508602).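 Note: 0% = median of compound wells and 100% = cells with positive control.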 As to conditions: PathHunter beta-arrestin GPR151 cells, at 11.2 µM, stronger effect = higher value.
On to `COc1cc(C(=O)Nc2c3c(nn2-c2ccc(F)cc2)CSC3)cc(OC)c1OC`, for which the activation was 1.91% (inactive). Take `CCc1ccc(-c2ccc(C3CCC(CC)CC3)cc2)nc1` (stereo not drawn): the activation is 10.7% (active). The result for `CN(CC(=O)Nc1c(F)cccc1F)S(=O)(=O)c1ccc(Cl)cc1` reads 0.4% (inactive); that for `Cc1ccc(S(=O)(=O)N2CCN(Cc3ccc(F)cc3)CC2)cc1`, -0.354% (inactive).

Consider `COc1ccc(-c2cc(-c3cccs3)nc3sc(C(N)=O)c(N)c23)cc1`, for which the activation is -1.24% (inactive). The result for `Cc1cc(NC(=O)CSc2nnc3c(n2)[nH]c2ccc(S(=O)(=O)N4CCOCC4)cc23)no1` reads -0.982% (inactive); that for `N#C/C(=C/c1ccc(Br)o1)C(=O)NCCc1c[nH]c2ccccc12`, 0.189% (inactive). The result for `CCCOc1ccc([N+](=O)[O-])cc1C=C1C(=O)NC(=O)NC1=O` reads 5.32% (active); that for `Cc1ccc(NC(=O)C2CCCN(S(=O)(=O)c3ccc4c(c3)oc(=O)n4C)C2)cc1C` (stereo not drawn), -0.645% (inactive); that for `CC(C)(C)C1(O)CCN2C[C@H]3c4ccccc4CCc4cccc(c43)[C@@H]2C1` (stereo partly drawn), 7.83% (active) and 3.25% (inactive).

Take `Cc1nn(C)c(C)c1-c1nc(Nc2ccc(Oc3ccccc3)cc2)c2ncn(-c3ccsc3)c2n1`: the activation was 0.158% (inactive). Turning to `N#CCCCSc1nnc(-c2ccc(C#N)cc2)o1`, the activation is -0.162% (inactive). The figure for `Nc1c([N+](=O)[O-])cc(Br)c2nsnc12` is 0.283% (inactive); for `CC(C)N(CCNc1cc(N2CCOCC2)ncn1)C(C)C` it is -0.393% (inactive). For `COc1ccc(CCNC(=S)NCc2cc(C)n(C)n2)cc1OC`, the activation was 14.1% (active). The result for `COc1ccccc1N=Cc1cccc(O)c1O` reads -0.891% (inactive). For `CCOc1cc(C2C3=C(CCCC3=O)NC3=C2C(=O)CCC3)ccc1OCc1ccc(F)cc1`, the activation was -0.184% (inactive). The result for `CN(C)c1cccc(Nc2nc3ccc(C(=O)Nc4ccc(N5CCOCC5)cc4)cc3s2)c1` reads -1.45% (inactive); that for `CCOCCn1c(=O)c2c(nc3n2CCCN3c2ccc(Br)cc2)n(C)c1=O`, 0.326% (inactive). The figure for `CSc1nc2sccn2c(=O)c1C(=O)NC(C)CO` (stereo not drawn) is -0.408% (inactive); for `COc1ccc(N2CCN(C(=O)c3ccc(Cn4c(=S)[nH]c5ccc(Br)cc5c4=O)cc3)CC2)cc1` it is -0.211% (inactive). Consider `Cn1ncc2c(Nc3cccc4ccccc34)ncnc21`, for which the activation was 2.47% (inactive). Regarding `O=C(NCC1CCCO1)c1ccc(N2CC3CC(C2)c2cccc(=O)n2C3)c(NS(=O)(=O)c2ccc(Cl)cc2)c1` (stereo not drawn), the activation is -2.43% (inactive). The result for `COc1ccccc1C1C(C(N)=O)=C(C)Nc2nc(CCCO)nn21` (stereo not drawn) reads 7.86% (active); that for `CN1CCN(C(=O)c2ccc(-c3nc(NCc4ccccc4)c4ncn(Cc5ccc(C(F)(F)F)cc5)c4n3)cc2)CC1`, 0.228% (inactive). The result for `COc1cccc(CC2(CCC(=O)NC3CCOC(C)(C)C3)CCC(=O)N2)c1` (stereo not drawn) reads 1.54% (inactive); that for `COc1ccc(/C(O)=C2/C(=O)C(=O)N(CCCC(=O)O)C2c2ccc(O)cc2)cc1` (stereo not drawn), 0.777% (inactive).

On to `Cc1ccc(NC(=O)Cn2cc(-c3ccccc3)c(N3CCOCC3)n2)c(C)c1`, for which the activation was 4.93% (active).

Regarding `COc1ccc(NC(=O)CSc2nc3n[nH]c(C)c3c(=N)n2-c2ccccc2Cl)c(OC)c1`, the activation is 0.84% (inactive).

`Cc1ccc(C(C)(C)C)c(OCCN2CCNCC2)c1`: the activation is 0.932% (inactive). The result for `COc1cc(NC(=O)NCCN2CCN(c3ccccc3)CC2)cc(OC)c1` reads 0.531% (inactive). The figure for `COc1ccc(OC)c(NC(=O)CN(c2cccc(C)c2C)S(C)(=O)=O)c1` is 5.98% (active); for `COCCN1C(=O)CC(CC(=O)N2CCN(C)C[C@@H]2C(C)C)(c2cccc(OC)c2)C1=O` (stereo partly drawn) it is 1.08% (inactive).

As for `COc1cccc(C(=O)Nc2ccc3oc(-c4ccccc4)nc3c2)c1`, the activation is -0.935% (inactive). The result for `CCCC(C)NS(=O)(=O)c1ccc(OCC(=O)OC)cc1` (stereo not drawn) reads 0.348% (inactive). The result for `COc1ccc2nc(/C(C#N)=C\c3cc4c(cc3OC)OCO4)[nH]c2c1` reads 5.68% (active). The figure for `CCN(CC)CCN1C(=O)C(=O)/C(=C(\O)c2ccc(Cl)cc2)C1c1ccc([N+](=O)[O-])cc1` (stereo not drawn) is -0.703% (inactive); for `O=c1[nH]c(=S)[nH]c(O)c1C=Nc1ccc(F)c(Cl)c1` it is 5.26% (active). `CCc1ccc(CN2CCCC(CO)(Cc3cccc(OC)c3)C2)o1` (stereo not drawn): the activation was 0.911% (inactive). The result for `CC(=O)Nc1cccc(-c2csc(C)n2)c1` reads -0.0322% (inactive); that for `CC1CCN(c2nc3ccc(C(=O)NCCCOC(C)C)cc3s2)CC1`, -0.0522% (inactive).

Take `O=C(Nc1ccc(N2CCCC2=O)cc1)c1cncc(Br)c1`: the activation is 5.11% (active). The result for `Cc1ccc(C(C)C)c(OCCNC(=O)c2cccs2)c1` reads 0.446% (inactive); that for `CC(=O)N(CC(O)CO)c1c(I)c(C(=O)NCC(O)CO)c(I)c(C(=O)NCC(O)CO)c1I` (stereo not drawn), 0.874% (inactive); that for `C=CCn1cnc2sc(C)c(-c3ccc(Cl)cc3)c2c1=O`, 1.23% (inactive). As for `CCOC(=O)c1sc(NC(=O)CSc2ncccn2)c(C#N)c1C`, the activation is 4.97% (active). The figure for `Cc1cc(=O)[nH]c(NCCC(=O)O)n1` is 0.811% (inactive); for `CCc1cc2c(=O)c(-c3ccc4c(c3)OCCCO4)coc2cc1OC` it is -0.907% (inactive). The figure for `COC(=O)C1=CN(CC2CCCO2)C=C(C(=O)OC)C1c1ccc(OC)c(O)c1` (stereo not drawn) is 1.3% (inactive); for `CCn1c(C)c(CCC(=O)NN2CCOCC2)c(=O)n2nc(-c3ccccc3OC)cc12` it is -0.283% (inactive). The result for `COCCOC(=O)C1=C(N)OC2=C(C(=O)CC(C)(C)C2)C1c1ccc(F)c(F)c1` (stereo not drawn) reads 0.277% (inactive). Take `CC(C)COC(=O)c1ccc(NC(=O)C2C3C=CC(C3)C2C(=O)O)cc1` (stereo not drawn): the activation was 6.08% (active). The figure for `CCC(Cc1ccccc1)NC(=O)c1ccco1` (stereo not drawn) is 0.495% (inactive). For the molecule `CCC1=C(C)c2cc3nc(C(=O)OCc4ccccc4)c(C)c-3c(C)n2C1C` (stereo not drawn), the activation was 5.68% (active). As to `N#Cc1ccccc1OCC(=O)OCC(=O)Nc1ncc(Cl)cc1Cl`, the activation was 0.379% (inactive). The result for `CCCCSc1nc2sc3c(c2c(=O)n1-c1ccc(OC)cc1)CCCC3` reads 0.438% (inactive). The figure for `CCCNc1ncnc2c1nc(Nc1cccc(N(C)C)c1)n2C(C)C` is -1% (inactive); for `COc1cccc(NC(=O)c2cc([N+](=O)[O-])ccc2NC(=O)CNCc2cccnc2)c1` it is -1.03% (inactive).
